Measurements taken from PubChem BioAssay (EPA / NIEHS).
Records with an inconclusive call do not appear. Where a structure was tested more than once in an assay, its records may differ in their call. Active and inactive are the calls of the source. How the source made its calls: active means hit-call score of the fitted dose curve at least 0.9, where 1 is the maximum; inconclusive means response in the unintended direction; inactive means score below 0.9.

These molecules were tested against Peroxisome proliferator-activated receptor gamma (Homo sapiens) (UniProt P37231) (assay: ATG_PPARg_TRANS: Attagene TRANS-FACTORIAL HepG2 Assay for human Peroxisome Proliferator-activated Receptor-gamma (PPARg) (AID 2283007)).
Peroxisome proliferator-activated receptor gamma (Homo sapiens), sequence (P37231 whole entry, looked up): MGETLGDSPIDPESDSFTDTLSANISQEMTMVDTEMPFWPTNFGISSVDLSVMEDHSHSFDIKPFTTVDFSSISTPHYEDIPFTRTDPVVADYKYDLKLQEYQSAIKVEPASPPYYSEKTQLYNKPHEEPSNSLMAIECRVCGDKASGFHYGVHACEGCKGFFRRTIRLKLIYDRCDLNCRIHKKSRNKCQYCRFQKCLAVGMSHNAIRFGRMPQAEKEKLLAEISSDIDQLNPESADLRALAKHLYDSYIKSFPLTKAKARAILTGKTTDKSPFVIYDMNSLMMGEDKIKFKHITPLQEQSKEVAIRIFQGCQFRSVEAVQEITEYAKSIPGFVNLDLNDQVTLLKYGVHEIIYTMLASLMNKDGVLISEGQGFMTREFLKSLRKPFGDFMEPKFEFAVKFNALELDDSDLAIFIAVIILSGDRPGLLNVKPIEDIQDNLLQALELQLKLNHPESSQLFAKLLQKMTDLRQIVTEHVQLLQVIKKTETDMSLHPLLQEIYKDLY
Procedure: ATG_TRANS is a cell-based, multiplexed-readout assay that uses HepG2, a human liver cell line, with measurements taken at 24 hours after chemical dosing in a 24-well plate.ATG_PPARg_TRANS is one of 30 assay component(s) measured or calculated from the ATG_TRANS assay. It is designed to make measurements of mRNA induction, a form of inducible reporter, as detected with fluorescence intensity signals by Reverse transcription polymerase chain reaction (RT-PCR) and Capillary electrophoresis technology.Data from the assay component ATG_PPARg_TRANS was analyzed into 1 assay endpoint. This assay endpoint, ATG_PPARg_TRANS, was analyzed in the positive analysis fitting direction relative to DMSO as the negative control and baseline of activity. Using a type of inducible reporter, measures of mRNA for gain-of-signal activity can be used to understand the reporter gene at the transcription factor-level as they relate to the gene PPARG. Furthermore, this assay endpoint can be referred to as a primary readout, because this assay has produced multiple assay endpoints where this one serves a reporter gene function. To generalize the intended target to other relatable targets, this assay endpoint is annotated to the nuclear receptor intended target family, where the subfamily is non-steroidal.
Human liver HepG2 cells are transiently transfected with multiple reporter transcription units (MRTUs) in 6-well plates using FuGene 6 reagent (Roche; 3 ml FuGene/1 mg DNA). The MRTU constructs are regulated by a cis-regulating element (promoter). […] A major difference between the CIS and TRANS system is that in CIS activities of endogenous TFs are measured, whereas the TRANS assay evaluates changes in activities of exogenous, chimeric NR-Gal4 proteins. […] At the end of 24 hour incubation, total RNA was isolated using TriZol reagent (Invitrogen). The isolated RNA is then reverse-transcribed using oligo(dT) primer and Mo-MLV reverse transcriptase (Invitrogen) with DNAse I (Ambion) treatment for 30 min. The one-tenth of the produced cDNA was amplified by PCR using Taq DNA polymerase (Invitrogen) and two reporter sequence-specific primers. The PCR products were fluorescently labeled by primer extension with 6-arboxyfluorescein (6-FAM) 5'-labeled reporter sequence-specific primer (2 min at 95 C, 20 s at 68 C and 10 min at 72 C) and these products were digested with 5U of HpaI (New England Biolabs) for 2h at 37 C. The fragments were purified using Qiaquick PCR columns (Qiagen), analyzed on an ABI 3130xL genetic analyzer (Applied Biosystems) with peak positions identified by using a set of X-rhodamine (ROX)-labeled MapMarker1000 molecular weight standards (BioVentures). The raw capillary electrophoresis data was processed using Attagraph software (Attagene).

`CCOC(=O)CCCCCCCCC(=O)OCC` was tested. Which outcome did it give?
Its outcome is “inactive”.

For `CCC(C)COC(=O)CC(C)C` (stereo not given), which outcome is on record?
Its outcome is “inactive”.

Which outcome does the source give for `CCCCCCCCCCO[C@@H]1O[C@H](CO)[C@@H](O)[C@H](O)[C@H]1O` here?
Its outcome is “inactive”.

`CCC(C)(CCCC(C)C)OC(C)=O` (stereo not given) was tested. Which outcome did it give?
The outcome was “inactive”.

With `CN(C)CCC=C1c2ccccc2CCc2ccccc21` as the molecule, how does the outcome read?
The outcome was “inactive”.

Which AC50 does the source give for `CC(=O)C1=C(C)[C@@H]2C[C@@]3(C1)[C@H](C)CC[C@H]3C2(C)C` here?
The AC50 was 100 µM (active).

Which outcome does the source give for `CC(C)(C)C1CCC(O)CC1` (stereo not given) here?
Its outcome is “inactive”.

`c1ccc2scnc2c1` was tested. Which outcome did it give?
The outcome was “inactive”.

With `CCCCOCCOC(=O)c1ccccc1C(=O)OCCOCCCC` as the molecule, how does the AC50 read?
The AC50 was 27.5 µM (active).

With `CCC(C)(C)C1CCC(OC)CC1` (stereo not given) as the molecule, how does the outcome read?
Its outcome is “inactive”.

How did the outcome turn out when `CCCc1ccc(O)cc1` was run?
Its outcome is “inactive”.

For `CNC(=C[N+](=O)[O-])NCCSCc1ccc(CN(C)C)o1`, which outcome is on record?
The outcome was “inactive”.

For `C[C@]12CC[C@@H]3c4ccc(O)cc4CC[C@H]3[C@@H]1CC[C@@H]2O`, which outcome is on record?
The outcome was “inactive”.

How did the outcome turn out when `CC(C)(C)c1cccc(O)c1` was run?
Its outcome is “inactive”.

`Nc1ccc(N)c([N+](=O)[O-])c1` was tested. Which outcome did it give?
Its outcome is “inactive”.

For `CCC(C)(C)c1cc(O)c(C(C)(C)CC)cc1O`, which outcome is on record?
Its outcome is “inactive”.

How did the outcome turn out when `CC1(C)CC(=O)CC(C)(C)N1` was run?
The outcome was “inactive”.

How did the outcome turn out when `CCCCCCCCCCCCCCCCCC(=O)OCCCCCCCCCCCCCC(C)C` was run?
The outcome was “inactive”.

How did the outcome turn out when `C=COCC1CCC(COC=C)CC1` (stereo not given) was run?
Its outcome is “inactive”.

`CCCCCCCCOS(=O)(=O)O` was tested. Which AC50 did it give?
Its AC50 is 47.6 µM (active).

`CN(C)C(=O)Nc1ccccc1` was tested. Which outcome did it give?
Its outcome is “inactive”.

For `CC1=CC(C)C(C=O)C(C)C1` (stereo not given) (tested in a mixture with another compound), which outcome is on record?
Its outcome is “inactive”.

How did the outcome turn out when `c1ccc2c(c1)-c1ccc3ccc4cccc5cc-2c1c3c45` was run?
The outcome was “inactive”.

With `c1ccc(Sc2ccccc2)cc1` as the molecule, how does the outcome read?
Its outcome is “inactive”.

With `O=C(c1ccc(OCCN2CCCCC2)cc1)c1c(-c2ccc(O)cc2)sc2cc(O)ccc12` as the molecule, how does the AC50 read?
Its AC50 is 13.7 µM (active) [middle of 4 runs].

And the outcome?
Its outcome is “inactive”.

For `CCCCCCCCCCCCOC(C)=O`, which outcome is on record?
Its outcome is “inactive”.

For `NS(=O)(=O)c1cc(C(=O)O)c(NCc2ccco2)cc1Cl`, which AC50 is on record?
Its AC50 is 42.7 µM (active).

`COc1ccc2[nH]cc(CCNC(C)=O)c2c1` was tested. Which outcome did it give?
The outcome was “inactive”.

`CCCO[Si](OCCC)(OCCC)OCCC` was tested. Which outcome did it give?
Its outcome is “inactive”.

How did the outcome turn out when `CC(=O)c1ccc2ccccc2c1` was run?
Its outcome is “inactive”.

For `CCCc1ccc(N)cc1`, which outcome is on record?
The outcome was “inactive”.

With `Nc1ccc(O)c(N)c1` as the molecule, how does the outcome read?
Its outcome is “inactive”.

For `CC(C)C(=O)OCC=Cc1ccccc1`, which outcome is on record?
Its outcome is “inactive”.

Which outcome does the source give for `N#CCCNCCC#N` here?
The outcome was “inactive”.

`CC1=C(C=O)C(C)(C)CCC1` was tested. Which outcome did it give?
The outcome was “inactive”.

How did the outcome turn out when `O=C(O)C1=NN(c2ccc(S(=O)(=O)O)cc2)C(=O)C1` was run?
Its outcome is “inactive”.

`CCC(=O)OCC=Cc1ccccc1` was tested. Which outcome did it give?
Its outcome is “inactive”.

`CC(=O)CCC=C(C)CCC=C(C)C` was tested. Which AC50 did it give?
Its AC50 is 36.6 µM (active).

How did the outcome turn out when `Brc1cc(Br)cc(Br)c1` was run?
Its outcome is “inactive”.
